For 94 molecules, inhibition results are on record in PubChem BioAssay AID1903 (Southern Research Specialized Biocontainment Screening …, 2009).

For orientation: inhibition means the drop in the measured response relative to a control, in per cent.

The campaign covered roughly 310,000 compounds. About 1,200 (0.39%) were called active. Only a sample is shown. Entries with a potency or affinity are not part of this list. A number with no mark means an inactive call. No rule for the calls is given here.

The target of this test is Large T antigen (Simian virus 40) (UniProt P03070). The test is described as follows: TAg ATPase/helicase activity blockers – biochemical (AID 1903). To be noted: SV40 large T antigen ATPase/helicase inhibition assay; at 20 µM; stronger effect = higher value.
Chain of Large T antigen (Simian virus 40) (P03070 whole entry, looked up): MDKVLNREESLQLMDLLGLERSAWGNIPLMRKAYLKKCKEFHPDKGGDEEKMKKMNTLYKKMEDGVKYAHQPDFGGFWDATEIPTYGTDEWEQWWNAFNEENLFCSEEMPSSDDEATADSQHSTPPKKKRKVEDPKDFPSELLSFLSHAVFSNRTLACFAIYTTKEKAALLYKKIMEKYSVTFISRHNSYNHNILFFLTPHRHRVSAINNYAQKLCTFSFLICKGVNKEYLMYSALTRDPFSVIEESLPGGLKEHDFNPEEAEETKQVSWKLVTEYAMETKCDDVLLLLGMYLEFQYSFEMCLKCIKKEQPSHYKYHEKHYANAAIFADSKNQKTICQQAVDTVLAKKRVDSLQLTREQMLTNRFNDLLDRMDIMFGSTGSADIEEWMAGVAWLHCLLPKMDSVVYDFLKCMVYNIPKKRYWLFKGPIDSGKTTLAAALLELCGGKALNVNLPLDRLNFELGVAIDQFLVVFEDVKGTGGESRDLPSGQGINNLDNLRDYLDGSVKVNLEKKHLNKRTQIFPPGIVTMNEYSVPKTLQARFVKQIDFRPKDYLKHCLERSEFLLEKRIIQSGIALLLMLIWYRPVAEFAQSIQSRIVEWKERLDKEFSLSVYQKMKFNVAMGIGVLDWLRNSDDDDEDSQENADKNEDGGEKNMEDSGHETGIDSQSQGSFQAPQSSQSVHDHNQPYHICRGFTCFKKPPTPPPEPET
For the molecule `CCOc1ccc(Br)cc1S(=O)(=O)Nc1ccc(C(=O)Nc2ccccc2OC)cc1`, the inhibition was 11.7%.

In the case of `O=[N+]([O-])c1ccc2c(c1Nc1ccccc1Cl)=NC1(CCCCC1)N=2`, the inhibition was 14.5%.

On to `CCN(CC)C(=O)C(=O)c1cccn1-c1ccc(C#N)cc1`, for which the inhibition is 12.2%.

As for `O=C(Nc1ccccc1)c1ccc(NCC2CCCO2)c([N+](=O)[O-])c1` (centres undefined), the inhibition was 16.3%.

As for `COc1ccc(NC(=O)NC(C)(C(F)(F)F)C(F)(F)F)cc1`, the inhibition is 1.34%.

As for `CC(NC(=O)Nc1ccccc1O)(C(F)(F)F)C(F)(F)F`, the inhibition was 10.1%.

In the case of `O=C(Nc1ccccc1N1CCN(C(=O)c2ccc(Cl)cc2)CC1)c1cccnc1`, the inhibition is -3.62%.

`Cc1noc(C)c1CS(=O)(=O)c1ccc([N+](=O)[O-])cc1`: the inhibition was 4.7%.

Take `CC/C(=N\Nc1nncc2ccccc12)c1ccc(F)cc1`: the inhibition was 0.15%.

With `O=C(c1ccncc1)c1ccc(N2CCN(C3CC(=O)N(Cc4cccs4)C3=O)CC2)cc1` (centres undefined), the inhibition was 4.51%.

On to `O=C1CC(N2CCN(c3ccc(F)cc3)CC2)C(=O)N1Cc1cccs1` (centres undefined), for which the inhibition was 7.54%.

For `COc1cc2c(cc1NC(=O)CSc1ccc(Cl)cc1)oc1ccccc12`, the inhibition was 20.1%.

On to `Cc1ccc(C(=O)CSc2nnc(-c3cccnc3)n2N)cc1`, for which the inhibition is 13.6%.

`O=C(COC(=O)CCC(NC(=O)OCc1ccccc1)C(=O)OCC(=O)Nc1ccccc1)Nc1ccccc1` (centres undefined): the inhibition was 9.57%.

With `O=C(O)/C=C/C(=O)Nc1ccc(-n2nccc2C(F)(F)F)cc1`, the inhibition is 22.7%.

As for `O=C1/C(=C\c2ccc(Br)cc2)SC(=S)N1NS(=O)(=O)c1ccccc1`, the inhibition is 5.34%.

For the molecule `O=C(NN1C(=O)/C(=C/c2cccc(O)c2)SC1=S)c1ccccc1O`, the inhibition is 0.53%.

In the case of `O=C(NN1C(=O)/C(=C/c2ccc(O)cc2)SC1=S)c1ccccc1O`, the inhibition is 38%.

Regarding `CC(/C=C1\SC(=S)N(NS(=O)(=O)c2ccccc2)C1=O)=C\c1ccccc1`, the inhibition is 28.2%.

Turning to `CCCC1NC(=S)N(C2CCCCC2)C1=O` (centres undefined), the inhibition is 1.78%.

In the case of `Cc1ccc(-c2cc3c(n2-c2ccc(C(=O)O)cc2)CCCC3=O)cc1`, the inhibition was 11%.

As for `Cc1ccc(-n2c(C)cc3c2CCCC3=O)cc1`, the inhibition is 17.7%.

As for `CCC(C)(C)n1nnnc1C(c1ccccc1F)N1CCC(C(N)=O)CC1` (centres undefined), the inhibition was 8.52%.

With `O=C(COc1ccc(Cl)cc1)NCc1nnc(SCC(=O)NC2CCCC2)o1`, the inhibition was 14.1%.

Turning to `COc1ccc2cc(C(=O)N3CCN(c4ccccc4OC)CC3)[nH]c2c1`, the inhibition is 2.37%.

Turning to `Cc1ccc2[nH]c3ccccc3c(=O)c2c1`, the inhibition is 4.82%.

In the case of `O=c1c2ccccc2[nH]c2ccccc12`, the inhibition was 7.79%.

Turning to `Cc1ccc(C)c(OC(=O)c2cccnc2Cl)c1C`, the inhibition is 25.3%.

`CCOCCn1c(SCc2ccccc2)nc2c1c(=O)[nH]c(=O)n2C`: the inhibition is 16.9%.

Consider `CCOC(=O)C1C(c2ccccc2)C(C(=O)OCC)S(=O)(=O)C(CCN(CC)CC)S1(=O)=O` (centres undefined), for which the inhibition was 4.87%.

With `COC(=O)Cc1nnc(SCC(=O)Nc2ccccc2)c2ccccc12`, the inhibition is 11.3%.

For the molecule `COc1ccc(NC(=O)Cn2c3ccccc3c3nc4n(c(=O)c32)CCS4)cc1OC`, the inhibition is 10.1%.

For `O=C(Nc1ccccc1)Nc1snnc1C(=O)Nc1cccc(O)c1`, the inhibition was 10.9%.

For `Cc1nnsc1C(=O)Nc1ccc(Cl)cc1`, the inhibition was 3.36%.

Consider `O=C(c1cc(-c2ccc(Cl)cc2)on1)N1CCOCC1`, for which the inhibition is 7.19%.

As for `O=C(c1nnsc1S(=O)(=O)c1ccc(Cl)cc1)N1CCOCC1`, the inhibition was 4.81%.

Consider `Clc1cccc(NCc2nnc(SCc3ccc(Cl)cc3Cl)o2)c1`, for which the inhibition was 0.46%.

Turning to `COc1ccc(/C=N/NC(=O)c2ccccc2OC)cc1COc1ccccc1[N+](=O)[O-]`, the inhibition is 1.66%.

With `CCOC(=O)c1nc(-c2ccccc2)sc1C(C)=O`, the inhibition was 13.2%.

Turning to `Cc1ccc(C)c(NC(=O)CN(C)C(=O)c2cc3ccccc3o2)c1`, the inhibition was 13.7%.

On to `CC(=O)c1ccc(N2CCN(c3ccc(C(N)=O)cc3[N+](=O)[O-])CC2)cc1`, for which the inhibition is 12.7%.

As to `O=[N+]([O-])c1ccc(N2CCOCC2)cn1`, the inhibition was 20.2%.

With `CN1CCN(c2ccc(S(=O)(=O)N3CCCCC3)cc2[N+](=O)[O-])CC1`, the inhibition was 23.6%.

As to `COc1ccc(N2CCN(c3ccc(C(N)=O)cc3[N+](=O)[O-])CC2)cc1`, the inhibition is 20.4%.

For the molecule `O=[N+]([O-])c1ccc(N2CCCCC2)cn1`, the inhibition was 4.49%.

Take `O=[N+]([O-])c1cc(S(=O)(=O)Nc2ccccc2)ccc1N1CCN(c2ccc(O)cc2)CC1`: the inhibition was 17.3%.

Turning to `CSc1ncccc1C(=O)Nc1nc(C(C)(C)C)cs1`, the inhibition is 8.58%.

For the molecule `COc1ccc(C(CC(=O)NCc2ccccc2)C(C)C)cc1` (centres undefined), the inhibition is 6.33%.

For `Cc1c(NC(=O)C(C)OC(=O)COc2ccccc2)c(=O)n(-c2ccccc2)n1C` (centres undefined), the inhibition is 10.4%.

For `CCCCN(CCCC)CCNC(=O)Cc1nc2c(c(=O)[nH]c(=O)n2C)n1C`, the inhibition was 3.54%.

Regarding `CC(NC(=O)Nc1ccc(F)cc1F)c1ccc2c(c1)OCO2` (centres undefined), the inhibition is 16.7%.

Regarding `CCCn1c(SCC(=O)NCc2ccc(C)cc2)n[nH]c1=O`, the inhibition was 7.77%.

For the molecule `COc1ccc(NC(=O)CN(C)C(=O)c2cccc(S(=O)(=O)N3CCN(Cc4ccccc4)CC3)c2)cc1`, the inhibition was 8.39%.

`COCCn1c(SCC(=O)N2CC(C)OC(C)C2)nc2c([nH]c3ccccc32)c1=O` (centres undefined): the inhibition was -1.92%.

`COc1ccc(OC)c(/C=N/NC(=O)CCc2c(C)n[nH]c2C)c1`: the inhibition is 5.18%.

`COc1ccc(OC)c(/C=N/NC(=O)C(=O)N/N=C/c2cc(OC)ccc2OC)c1`: the inhibition was -5.1%.

In the case of `O=C(CCc1ccc(O)c(O)c1)N/N=C/c1ccc2c(c1)OCO2`, the inhibition was 32.3%.

As to `CN1CCN(CCC(=O)N/N=C/c2cc3c(cc2[N+](=O)[O-])OCO3)CC1`, the inhibition was 4.45%.

Turning to `CCN(CC)S(=O)(=O)c1cccc(NC(=O)COC(=O)CCc2nc3ccccc3s2)c1`, the inhibition is 11.8%.

Turning to `Cc1snc(S(=O)(=O)/C(C#N)=N/Nc2ccc(C(F)(F)F)cc2)c1C#N`, the inhibition is 6.46%.

Take `Cc1ccc(C)c(C(=O)CSc2nnc(C)s2)c1`: the inhibition was -0.65%.

Turning to `CC1CCCCN1C(=O)CSc1nc(N)nc(N)n1` (centres undefined), the inhibition is 3.86%.

As for `COc1ccc(NC(=O)c2ccccc2NC(=O)COc2ccccc2)cc1`, the inhibition is 12.1%.

On to `COC(=O)c1ccc(OC)c(NS(=O)(=O)c2ccc(-n3cnnn3)cc2)c1`, for which the inhibition is 2.42%.

`Cn1nc(-c2ccccc2)nc1-c1ccccc1`: the inhibition was 11.2%.

Regarding `O=c1nc(-c2ccccc2)n(-c2ccccc2)[nH]1`, the inhibition was -3.35%.

With `COc1cc(C(=O)NCC(=O)N/N=C/c2ccccn2)cc(OC)c1OC`, the inhibition is 10.4%.

`CCc1c(C(=O)NNC(=S)Nc2ccc(S(=O)(=O)Nc3ncccn3)cc2)csc1C`: the inhibition is 15.1%.

Turning to `Cc1n[nH]c(C)c1S(=O)(=O)N1CCC(C(=O)Nc2cccc(F)c2)CC1`, the inhibition is 4.04%.

Take `O=C(NCCc1ccccc1)C1CCN(S(=O)(=O)N2CCCC2)CC1`: the inhibition was 7.04%.

On to `CCC(=O)Nc1ccc(NC(=O)c2ccco2)cc1`, for which the inhibition is 2.13%.

Consider `O=C(Nc1ccc(NC(=O)c2ccco2)cc1)c1ccco1`, for which the inhibition was 3.69%.

On to `Cc1ccc(NC(=O)CCNC(=O)c2ccco2)cc1`, for which the inhibition was 1%.

Consider `CC(=O)Nc1ccc(NC(=O)c2ccccc2F)cc1`, for which the inhibition is 2.47%.

As to `CCN(CC)S(=O)(=O)c1ccc(NC(=O)CCNC(=O)c2ccco2)cc1`, the inhibition was 7.03%.

With `COc1cccc(OC)c1C(=O)Nc1ccc(NC(=O)c2ccco2)cc1`, the inhibition was 2.08%.

Regarding `O=C(Nc1ccc(F)cc1)c1ccccc1F`, the inhibition is 12.9%.

As to `COc1ccccc1NC(=O)c1ccc(NC(=O)c2ccco2)cc1`, the inhibition was 9.63%.

Regarding `Cc1cccc(C)c1OCC(=O)NNC(=O)c1ccoc1C`, the inhibition is 2.67%.

As to `CN(C)CCCN(C(=O)c1ccc2ccccc2c1)c1nc2cc3c(cc2s1)OCO3`, the inhibition is 3.84%.

Turning to `CCOC(=O)n1c(=O)n(C)c2ccc(Br)cc21`, the inhibition is 4.58%.

For the molecule `C(=C\c1ccccc1)/C=N/Nc1nncc(-c2ccccc2)n1`, the inhibition was 8.88%.

For the molecule `Cc1ccc(CN2CCN(C3CCC3)CC2CCO)cc1` (centres undefined), the inhibition was 9.81%.

On to `COc1cc([C@H]2Oc3cc([C@H]4Oc5cc(O)cc(O)c5C(=O)[C@@H]4O)ccc3O[C@@H]2CO)ccc1O`, for which the inhibition is 22.1%.

Regarding `COc1cc(C2Oc3cc(C4Oc5cc(O)cc(O)c5C(=O)C4O)ccc3OC2CO)ccc1O` (centres undefined), the inhibition was 22.1%.

On to `CCc1nnc(SCc2ccc(C(=O)OC)o2)n1N`, for which the inhibition was 15%.

For the molecule `CN1/C(=C/C=N/NC(=O)c2ccc([N+](=O)[O-])cc2)C(C)(C)c2ccccc21`, the inhibition is 4.27%.

On to `CN1/C(=C\C=N\NC(=O)c2cccnc2)C(C)(C)c2ccccc21`, for which the inhibition was 33.6%.

With `Cc1ccccc1N1CC(=O)N(c2ccccc2C)CC1=O`, the inhibition is 0.89%.

Turning to `Cn1c2ccccc2c(=O)c2ccc(F)cc21`, the inhibition is 0.83%.

On to `COc1cccc(C(=O)NC2CC3CCCC(C2)N3CC(=O)Nc2ccccc2)c1` (centres undefined), for which the inhibition is 34%.

Regarding `O=C(CN1C2CCCC1CC(NC(=O)c1ccccc1)C2)NC1CC1` (centres undefined), the inhibition is 6.22%.

For the molecule `COc1cccc(C(=O)NC2CC3CCCC(C2)N3CC(=O)Nc2ccccc2C(F)(F)F)c1` (centres undefined), the inhibition was -1.46%.

Take `O=C(CN1C2CCCC1CC(NC(=O)c1ccccc1)C2)Nc1ccccc1` (centres undefined): the inhibition is -14.7%.
